Compound activity from PubChem BioAssay.
hcDAF12 agonist = H. contortus DAF-12 activation, primary screen | 370,000 tested, 1.4% active | HEK293 hcDAF-12 lit1-tk-luc reporter, luminescence; 0% DMSO, 100% Δ7-dafachronic acid | activation, % at 6.8 µM;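 active = activation above the mean of all tested compounds plus 3 SD, cut at about 5.5% in these data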;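 also: 100% = response to 3 µM Δ7-dafachronic acid high control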
esBAF inh = blocks esBAF chromatin remodeling in mouse ES cells | Bmi1-luciferase knock-in reporter, 24 h; 100% = twice the neutral-well signal | reporter increase, % at 12.5 µM | 350,000 tested, 2% active | AID 602393; in the data active = activation above about 40%; inconclusive = no clear call, values can overlap the other calls;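 also: 0% = median of the plate's neutral control wells and 100% = double that signal; a rise in the Bmi1 reporter signal indicates esBAF inhibition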
Wnt bcat act = Wnt/beta-catenin pathway activation | AID 743398 | Wnt/beta-catenin reporter cell assay, activator, plate reader | activation, % at 9.35 µM | 300,000 tested, 1.2% active; in the data active = activation above about 30%, passing the limit was not always enough; inconclusive = no clear call, values can overlap the other calls;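 also: 0% = neutral control wells and 100% = positive control wells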
hgDAF-12 ag = hgDAF-12 agonism, primary luciferase screen; HEK293 GAL4-hgDAF12 UAS-luciferase reporter, agonist luminescence; normalized to butyrate control; activation, % at 6.8 µM; 370,000 tested, 1.8% active;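 active = activation above a cutoff set at the mean of all screened compounds plus 3 SD, cut at about 10% in these data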;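 also: 0% = DMSO wells and 100% = sodium butyrate wells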
ssDAF12 agonist = S. stercoralis DAF-12 activation, primary screen. HEK293 ssDAF-12/GRIP1 lit1-tk-luc reporter, luminescence; % of 3 µM dafachronic acid response. 370,000 tested, 1% active. AID 652126. activation, % at 6.8 µM;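 active = activation above the mean over all tested compounds plus 3 SD, cut at about 0.9% in these data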;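 also: 0% = DMSO-only wells and 100% = 3 µM delta7-dafachronic acid wells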
DAX1 StAR inh = DAX1 (NR0B1) inhibition, primary screen; HEK293T StAR-luciferase reporter, SF-1/DAX-1 repression relief; inhibition, % at 6.8 µM; 370,000 tested, 1.1% active; AID 652010;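 active = inhibition above the mean over all tested compounds plus 3 SD, cut at about 3.6% in these data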;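 also: 0% = DAX-1 cells with DMSO and 100% = cells lacking DAX-1 with DMSO; higher inhibition means more luminescence from relief of DAX-1 repression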
DAX1 conf = confirmation of human DAX1 (NR0B1) inhibitors | 2,400 tested, 87% active | shares compounds with DAX1 StAR inh | inhibition, % at 6.8 µM | AID 652134 | HEK293T StAR-promoter luciferase reporter, SF-1/DAX-1 repression;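 active = inhibition above the average of every tested compound plus 3 SD, cut at about 3.8% in these data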;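 also: 0% = DAX-1 cells with DMSO and 100% = no DAX-1 control cells with DMSO; active compounds raise luminescence by relieving repression of the StAR reporter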
Target sequence (P51843 whole entry, looked up): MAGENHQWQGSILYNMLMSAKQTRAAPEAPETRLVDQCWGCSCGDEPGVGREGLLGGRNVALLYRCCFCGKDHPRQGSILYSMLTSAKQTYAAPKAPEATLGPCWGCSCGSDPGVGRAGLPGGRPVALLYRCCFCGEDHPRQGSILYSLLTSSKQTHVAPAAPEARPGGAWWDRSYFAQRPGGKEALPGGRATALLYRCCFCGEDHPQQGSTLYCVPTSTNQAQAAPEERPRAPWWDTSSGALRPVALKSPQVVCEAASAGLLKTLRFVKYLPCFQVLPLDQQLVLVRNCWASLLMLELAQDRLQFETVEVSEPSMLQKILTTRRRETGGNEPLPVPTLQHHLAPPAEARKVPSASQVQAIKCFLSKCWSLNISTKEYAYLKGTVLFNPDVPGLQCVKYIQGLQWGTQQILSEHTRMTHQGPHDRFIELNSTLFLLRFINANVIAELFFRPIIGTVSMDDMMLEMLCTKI
SF1 AF2mut Luc = nonselective inhibitor or artifact in SF-1 mutant DAX1 counter-screen; inhibition, % at 6.8 µM; shares compounds with DAX1 StAR inh; 2,400 tested, 78% active; AID 652136; HEK293 StAR-luciferase, SF-1 AF2 mutant, luminescence;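 active = inhibition above the mean of all tested compounds plus 3 SD, cut at about 3% in these data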;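 also: 0% = DAX-1 transfected cells with DMSO and 100% = cells without DAX-1 with DMSO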
LXR ag = LXR-beta agonism as hcDAF-12 counter-screen; 3,400 tested, under 10 active; AID 743027; shares compounds with hcDAF12 agonist; HEK293 Gal4-LXR tk-luc reporter, luminescence, 24 h; normalized: DMSO 0%, positive control 100%; activation, % at 6.8 µM;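 active = mean percent activation of the reporter above a cutoff set as the average over tested compounds plus their standard deviation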
hcDAF12 ag = confirmation of H. contortus DAF-12 agonists. shares compounds with hcDAF12 agonist. HEK293 hcDAF-12 lit1-tk-luc reporter, luminescence; % of Δ7-dafachronic acid response. activation, % at 6.8 µM. 3,400 tested, 61% active;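 active = mean activation across triplicate tests above the threshold derived from the earlier primary screen, cut at about 5.5% in these data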;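 also: 0% = DMSO only wells and 100% = 3 µM Δ7-dafachronic acid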
* marks the source's active call; other numbers are inactive results. This is a sample that favours compounds with a hit; in the whole collection about 4.2% have one here.

Screening CCOC(=O)N(C)C[C@@H]1OCc2ccccc2-c2ccccc2C(=O)N([C@@H](C)CO)C[C@H]1C returned esBAF inh -5.4.
`CCOC(=O)c1cnc2c(ccc3ccccc32)c1NCCO` gave hcDAF12 agonist -0.5, esBAF inh 35.6, Wnt bcat act -11.9, hgDAF-12 ag 2.1, ssDAF12 agonist -1.1 and DAX1 StAR inh -0.7.
For Cc1ccnc(N/N=C/c2ccccc2)n1 the results were hcDAF12 agonist 17.2*, esBAF inh -0.8, Wnt bcat act 22.2, hgDAF-12 ag 12.8*, ssDAF12 agonist 0.1, DAX1 StAR inh 4.6*, DAX1 conf 11.2*, SF1 AF2mut Luc 6.3*, LXR ag 0.5 and hcDAF12 ag 3.0.
Cc1ccc(/C=N/Nc2nc3ccccc3s2)o1 was read as hcDAF12 agonist 21.3*, Wnt bcat act 35.2*, hgDAF-12 ag 12.8*, ssDAF12 agonist 2.8*, DAX1 StAR inh 6.2*, DAX1 conf 15.8*, SF1 AF2mut Luc 9.1*, LXR ag 1.9 and hcDAF12 ag 20.5*.
C[C@H]1CN([C@@H](C)CO)C(=O)Cc2cc(NC(=O)C3CCCCC3)ccc2O[C@@H]1CN(C)C(=O)NC1CCCCC1 was read as esBAF inh 2.4.
For Cc1ccc(N=Nc2cc(C)ccc2N)cc1 the results were hcDAF12 agonist 19.6*, Wnt bcat act 21.7, hgDAF-12 ag 17.2*, ssDAF12 agonist 2.8*, DAX1 StAR inh 4.7*, DAX1 conf 17.7*, SF1 AF2mut Luc 8.1*, LXR ag 2.0 and hcDAF12 ag 22.2*.
`CCN(CC)c1ccc(CNc2ccc3c(c2)ncn3CC)cc1` gave hcDAF12 agonist -2.1, Wnt bcat act 0.0, hgDAF-12 ag -0.6, ssDAF12 agonist -0.8 and DAX1 StAR inh -1.3.
`Cc1c(NC(=O)c2ccc(-c3ccccc3)cc2)cccc1C(=O)O` gave hcDAF12 agonist 10.6*, esBAF inh 1.5, Wnt bcat act 12.1, hgDAF-12 ag 27.3*, ssDAF12 agonist 0.6, DAX1 StAR inh 6.6*, DAX1 conf 15.1*, SF1 AF2mut Luc 7.7*, LXR ag 1.6 and hcDAF12 ag 12.9*.
For O=C(NCc1ccccc1Cl)c1csc([C@H]2C[C@H](O)[C@@H](CO)O2)n1 the results were hcDAF12 agonist 0.0, esBAF inh -5.5, Wnt bcat act 2.6, hgDAF-12 ag 0.9, ssDAF12 agonist -0.7 and DAX1 StAR inh -1.4.
`O=C(O)c1ccc(N/N=C/c2cc3cc4c(cc3nc2Cl)OCCO4)cc1` gave hcDAF12 agonist 11.7*, esBAF inh -57.9, Wnt bcat act 22.5, hgDAF-12 ag 24.2*, ssDAF12 agonist 2.9*, DAX1 StAR inh 7.3*, DAX1 conf 25.3*, SF1 AF2mut Luc 9.6*, LXR ag 3.1 and hcDAF12 ag 20.5*.
For Cc1c(C(=O)NC2=NCCS2)oc2ccccc12 the results were hcDAF12 agonist 18.8*, esBAF inh -32.1, Wnt bcat act 14.4, hgDAF-12 ag 14.3*, ssDAF12 agonist 2.7*, DAX1 StAR inh 5.3*, DAX1 conf 14.4*, SF1 AF2mut Luc 7.2*, LXR ag 1.9 and hcDAF12 ag 20.6*.
Screening O=C(/C=C/Nc1cccc(O)c1)c1ccccc1 returned hcDAF12 agonist 7.0*, esBAF inh -7.0, Wnt bcat act 47.8*, hgDAF-12 ag 7.0, ssDAF12 agonist -0.2, DAX1 StAR inh 6.6*, DAX1 conf 12.5*, SF1 AF2mut Luc 6.0*, LXR ag 2.0 and hcDAF12 ag 12.6*.
`Oc1ccccc1/C=C/c1noc(-c2ccccc2O)n1` gave hcDAF12 agonist 15.2*, Wnt bcat act 10.3, hgDAF-12 ag 17.9*, ssDAF12 agonist 3.9*, DAX1 StAR inh 6.1*, DAX1 conf 12.6*, SF1 AF2mut Luc 9.3*, LXR ag 1.1 and hcDAF12 ag 12.1*.
C[C@H]1CN([C@@H](C)CO)S(=O)(=O)c2ccc(-c3ccc(C#N)cc3)cc2O[C@H]1CN(C)Cc1ccccn1 was read as esBAF inh -2.7.
C[C@@H]1CN([C@H](C)CO)C(=O)c2cc(-c3ccc(C#N)cc3)cnc2O[C@H]1CN(C)C(=O)Nc1ccc(C(F)(F)F)cc1 was read as esBAF inh -23.9.
Cc1cc(C)c2nc(NC(=O)c3ccco3)sc2c1 was read as hcDAF12 agonist 6.6*, esBAF inh -32.8, Wnt bcat act 23.6, hgDAF-12 ag 10.2, ssDAF12 agonist 1.0*, DAX1 StAR inh 19.1*, DAX1 conf 13.4*, SF1 AF2mut Luc 2.7, LXR ag 1.7 and hcDAF12 ag 9.2*.
N#C/C(=C\c1ccco1)c1nc2ccccc2s1 was read as hcDAF12 agonist 14.7*, hgDAF-12 ag 16.6*, ssDAF12 agonist 2.5*, DAX1 StAR inh 5.1*, DAX1 conf 13.5*, SF1 AF2mut Luc 9.1*, LXR ag 1.9 and hcDAF12 ag 11.4*.
Screening C[C@H](CO)N1C[C@H](C)[C@H](CN(C)CC2CCCCC2)OCCCC[C@H](C)Oc2ccc(NC(=O)Nc3ccccc3)cc2C1=O returned esBAF inh 6.9.
O=C(N/N=C/c1sc(=O)[nH]c1-[n+]1ccc2ccccc2c1)c1ccccc1[O-] was read as hcDAF12 agonist 8.4*, esBAF inh 3.9, Wnt bcat act 9.1, hgDAF-12 ag 5.4, ssDAF12 agonist 0.6, DAX1 StAR inh 4.9*, DAX1 conf 0.4, SF1 AF2mut Luc 1.2, LXR ag -0.1 and hcDAF12 ag 1.8.
`O=C(C[C@H]1C[C@H]2c3cc(NC(=O)Cc4ccncc4)ccc3O[C@H]2[C@H](CO)O1)NCCc1ccccc1` gave esBAF inh 2.3.
For Cc1nc2cc(Cl)ccc2n1-c1ccccc1 the results were hcDAF12 agonist -2.9, hgDAF-12 ag -0.4, ssDAF12 agonist -0.8 and DAX1 StAR inh -0.3.
`C[C@H]1CN([C@@H](C)CO)C(=O)c2cc(-c3cccc(C#N)c3)cnc2O[C@@H]1CN(C)C(=O)C1CCC1` gave esBAF inh -4.9.
